# Data taken from PubChem BioAssay (EPA / NIEHS).
# Several values for one entry are separate records, joined by “and”; a condition that tells them apart may be missing. Equal values may be shown once. Results filed as inconclusive are left out. Some compounds were tested as several samples or in several runs, with calls that do not always agree. Activity calls are given as the source filed them. How the source made its calls: active means hit-call score of the fitted dose curve at least 0.9, where 1 is the maximum; inconclusive means response in the unintended direction; inactive means score below 0.9.
# How the values were obtained:
# [1] = target: Collagenase 3 (Homo sapiens) (UniProt P45452); experiment: NVS_ENZ_hMMP13: NovaScreen (NVS) Enzymatic Assay for human Matrix Metalloproteinase-13 (MMP13) (AID 2283182)
# In short: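 Recombinant MMP13 cleaving fluorescent substrate, cell-free, measured 1 h after dosing. Primary duplicate screen at 25 uM; actives tested in concentration-response up to 50 uM; loss of signal relative to DMSO.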
# [2] = target: Glycogen synthase kinase-3 beta (Homo sapiens) (UniProt P49841); experiment: NVS_ENZ_hGSK3b: NovaScreen (NVS) Enzymatic Assay for human Glycogen Synthase Kinase-3 beta (GSK3b) (AID 2283165)
# In short: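 Recombinant enzyme with specific fluorescent substrate, 1 h, product separated by electrophoretic mobility shift. Primary duplicate screen at 25 uM; actives (e.g. 30% inhibition) followed in singleton concentration-response to 50 uM. Signal loss fitted versus DMSO.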
# [3] = target: human MAP Kinase-Activated Protein Kinase 2 (MAPKAPK2), MAPKAPK2 (gene 9261) (UniProt P49137); experiment: NVS_ENZ_hMAPKAPK2: NovaScreen (NVS) Enzymatic Assay for human MAP Kinase-Activated Protein Kinase 2 (MAPKAPK2) (AID 2283178)
# Chain of human MAP Kinase-Activated Protein Kinase 2 (MAPKAPK2), MAPKAPK2 (gene 9261) (P49137 whole entry, looked up): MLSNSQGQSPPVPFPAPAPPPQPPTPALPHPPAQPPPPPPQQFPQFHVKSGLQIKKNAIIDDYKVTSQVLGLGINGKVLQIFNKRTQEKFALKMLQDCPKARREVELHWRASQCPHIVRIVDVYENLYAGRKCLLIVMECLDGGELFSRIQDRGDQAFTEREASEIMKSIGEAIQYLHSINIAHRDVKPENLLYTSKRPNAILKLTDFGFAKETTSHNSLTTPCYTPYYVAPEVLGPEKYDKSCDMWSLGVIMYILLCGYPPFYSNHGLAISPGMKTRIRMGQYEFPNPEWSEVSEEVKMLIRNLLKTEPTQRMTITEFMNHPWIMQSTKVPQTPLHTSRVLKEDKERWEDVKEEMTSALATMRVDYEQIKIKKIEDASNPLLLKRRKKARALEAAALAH
# In short: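 Chemicals screened in duplicate at 25 uM, then to 50 uM top concentration in concentration-response, against recombinant human MAPKAPK2; substrate conversion read 1 hr post-dosing by fluorescence after electrophoretic mobility-shift separation, loss-of-signal relative to DMSO.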
# [4] = target: human Matrix Metalloproteinase-1 (MMP1), MMP1 (gene 4312) (UniProt P03956); experiment: NVS_ENZ_hMMP1: NovaScreen (NVS) Enzymatic Assay for human Matrix Metalloproteinase-1 (MMP1) (AID 2283181)
# Chain of human Matrix Metalloproteinase-1 (MMP1), MMP1 (gene 4312) (P03956 whole entry, looked up): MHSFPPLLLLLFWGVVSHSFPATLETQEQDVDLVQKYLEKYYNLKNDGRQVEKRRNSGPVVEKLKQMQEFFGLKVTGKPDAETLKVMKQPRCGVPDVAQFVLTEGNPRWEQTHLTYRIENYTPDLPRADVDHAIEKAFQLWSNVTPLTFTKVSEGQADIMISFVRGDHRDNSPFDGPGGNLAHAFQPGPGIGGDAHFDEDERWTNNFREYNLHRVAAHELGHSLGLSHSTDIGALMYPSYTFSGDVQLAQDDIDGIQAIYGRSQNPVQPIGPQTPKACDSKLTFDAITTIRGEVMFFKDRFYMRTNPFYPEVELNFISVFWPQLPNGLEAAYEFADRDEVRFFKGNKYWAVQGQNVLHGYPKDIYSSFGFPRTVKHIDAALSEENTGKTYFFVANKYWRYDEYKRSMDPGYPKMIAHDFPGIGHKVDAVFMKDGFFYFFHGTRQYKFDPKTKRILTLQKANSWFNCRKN
# In short: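 Cell-free fluorescent substrate assay of human MMP1, read after 1 h. A single 25 uM duplicate screen was followed by concentration series to a maximum of 50 uM for actives meeting threshold; inhibition analysed against DMSO baseline.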
# [5] = target: human IkappaB Kinase alpha (IKKa), CHUK (gene 1147) (UniProt O15111); experiment: NVS_ENZ_hIKKa: NovaScreen (NVS) Enzymatic Assay for human IkappaB Kinase alpha (IKKa) (AID 2283167)
# Chain of human IkappaB Kinase alpha (IKKa), CHUK (gene 1147) (O15111 whole entry, looked up): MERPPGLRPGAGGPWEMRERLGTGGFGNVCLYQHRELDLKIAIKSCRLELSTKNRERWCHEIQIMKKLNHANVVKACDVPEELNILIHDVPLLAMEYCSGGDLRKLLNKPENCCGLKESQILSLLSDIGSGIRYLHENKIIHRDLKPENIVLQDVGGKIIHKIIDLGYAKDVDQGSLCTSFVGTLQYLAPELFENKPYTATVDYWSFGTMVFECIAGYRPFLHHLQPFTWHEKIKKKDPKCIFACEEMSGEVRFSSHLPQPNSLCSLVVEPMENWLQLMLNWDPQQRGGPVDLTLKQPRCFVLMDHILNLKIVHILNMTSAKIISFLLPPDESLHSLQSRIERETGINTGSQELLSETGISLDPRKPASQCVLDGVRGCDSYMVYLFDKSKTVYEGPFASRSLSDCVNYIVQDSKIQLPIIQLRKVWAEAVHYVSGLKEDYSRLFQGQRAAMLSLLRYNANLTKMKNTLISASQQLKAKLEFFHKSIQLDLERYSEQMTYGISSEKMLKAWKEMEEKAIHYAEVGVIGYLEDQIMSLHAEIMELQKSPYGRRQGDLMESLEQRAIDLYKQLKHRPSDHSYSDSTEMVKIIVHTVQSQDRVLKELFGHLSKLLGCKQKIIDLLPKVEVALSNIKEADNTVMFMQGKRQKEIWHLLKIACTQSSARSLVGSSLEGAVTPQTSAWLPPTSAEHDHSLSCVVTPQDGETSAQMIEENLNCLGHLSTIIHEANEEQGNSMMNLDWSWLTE
# In short: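 Compounds first run in duplicate at 25 uM, those meeting threshold (e.g. 30% inhibition) retested to maximum 50 uM. Enzyme activity of recombinant IKKa measured by fluorescence with electrophoretic mobility shift separation, 1 hour post-dosing, DMSO baseline.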
# [6] = target: human Janus Kinase 2 (Jak2), JAK2 (gene 3717) (UniProt O60674); experiment: NVS_ENZ_hJak2: NovaScreen (NVS) Enzymatic Assay for human Janus Kinase 2 (Jak2) (AID 2283169)
# Chain of human Janus Kinase 2 (Jak2), JAK2 (gene 3717) (O60674 whole entry, looked up): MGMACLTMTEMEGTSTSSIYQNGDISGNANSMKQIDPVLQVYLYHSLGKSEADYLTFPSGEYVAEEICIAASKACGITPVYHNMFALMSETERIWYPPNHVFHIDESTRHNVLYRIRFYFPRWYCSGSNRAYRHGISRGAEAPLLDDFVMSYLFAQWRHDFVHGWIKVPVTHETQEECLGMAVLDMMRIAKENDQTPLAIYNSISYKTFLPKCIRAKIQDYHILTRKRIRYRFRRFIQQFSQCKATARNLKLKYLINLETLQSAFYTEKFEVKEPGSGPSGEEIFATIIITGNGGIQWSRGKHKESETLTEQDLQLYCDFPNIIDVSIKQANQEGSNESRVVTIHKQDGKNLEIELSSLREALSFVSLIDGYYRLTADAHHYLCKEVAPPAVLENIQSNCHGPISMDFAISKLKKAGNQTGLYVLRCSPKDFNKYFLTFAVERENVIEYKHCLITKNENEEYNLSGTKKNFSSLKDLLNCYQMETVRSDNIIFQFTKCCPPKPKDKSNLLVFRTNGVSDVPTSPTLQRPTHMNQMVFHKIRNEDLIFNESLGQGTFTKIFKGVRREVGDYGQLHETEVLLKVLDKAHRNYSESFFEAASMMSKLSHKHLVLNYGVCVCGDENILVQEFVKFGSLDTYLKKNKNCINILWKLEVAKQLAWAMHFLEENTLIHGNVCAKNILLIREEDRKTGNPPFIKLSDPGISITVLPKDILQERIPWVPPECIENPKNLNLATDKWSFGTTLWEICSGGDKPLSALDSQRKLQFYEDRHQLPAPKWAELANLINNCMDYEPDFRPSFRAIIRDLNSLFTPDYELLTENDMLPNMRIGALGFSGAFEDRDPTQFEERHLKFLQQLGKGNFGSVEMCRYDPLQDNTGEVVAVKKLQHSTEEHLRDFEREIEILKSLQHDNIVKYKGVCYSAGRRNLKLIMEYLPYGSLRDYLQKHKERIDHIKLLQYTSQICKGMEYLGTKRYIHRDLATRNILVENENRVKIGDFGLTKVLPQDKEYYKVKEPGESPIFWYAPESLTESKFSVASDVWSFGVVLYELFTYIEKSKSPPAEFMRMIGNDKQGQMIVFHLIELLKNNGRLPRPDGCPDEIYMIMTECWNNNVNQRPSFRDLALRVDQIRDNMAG
# In short: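 Single-point duplicate screen at 25 uM, with hits run in concentration series to a 50 uM top dose. Substrate-product separation by mobility shift with fluorescence detection, 1 h post-dosing; DMSO baseline.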
# [7] = target: human Mitogen-Activated Protein Kinase 1 (MAPK 1), MAPK1 (gene 5594) (UniProt P28482); experiment: NVS_ENZ_hMAPK1: NovaScreen (NVS) Enzymatic Assay for human Mitogen-Activated Protein Kinase 1 (MAPK 1) (AID 2283175)
# Chain of human Mitogen-Activated Protein Kinase 1 (MAPK 1), MAPK1 (gene 5594) (P28482 whole entry, looked up): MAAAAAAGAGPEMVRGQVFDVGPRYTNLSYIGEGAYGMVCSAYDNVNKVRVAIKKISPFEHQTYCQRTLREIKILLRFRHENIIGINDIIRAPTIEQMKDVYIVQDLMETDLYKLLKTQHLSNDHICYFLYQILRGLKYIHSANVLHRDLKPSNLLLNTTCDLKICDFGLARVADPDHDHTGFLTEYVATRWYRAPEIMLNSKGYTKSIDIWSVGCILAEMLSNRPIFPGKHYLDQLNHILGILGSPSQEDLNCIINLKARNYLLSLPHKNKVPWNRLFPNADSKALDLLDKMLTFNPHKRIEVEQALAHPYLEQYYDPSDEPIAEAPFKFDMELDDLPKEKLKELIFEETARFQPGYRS
# In short: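 Cell-free recombinant human MAPK1 enzymatic assay, fluorescence/electrophoretic mobility shift read at 1 h; loss of signal vs DMSO. Primary screen in duplicate at 25 uM; actives (e.g. ≥30% inhibition) run as concentration-response up to 50 uM.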
# [8] = target: Mitogen-activated protein kinase 3 (Homo sapiens) (UniProt P27361); experiment: NVS_ENZ_hMAPK3: NovaScreen (NVS) Enzymatic Assay for human Mitogen-Activated Protein Kinase 3 (MAPK 3) (AID 2283177)
# Chain of Mitogen-activated protein kinase 3 (Homo sapiens) (P27361 whole entry, looked up): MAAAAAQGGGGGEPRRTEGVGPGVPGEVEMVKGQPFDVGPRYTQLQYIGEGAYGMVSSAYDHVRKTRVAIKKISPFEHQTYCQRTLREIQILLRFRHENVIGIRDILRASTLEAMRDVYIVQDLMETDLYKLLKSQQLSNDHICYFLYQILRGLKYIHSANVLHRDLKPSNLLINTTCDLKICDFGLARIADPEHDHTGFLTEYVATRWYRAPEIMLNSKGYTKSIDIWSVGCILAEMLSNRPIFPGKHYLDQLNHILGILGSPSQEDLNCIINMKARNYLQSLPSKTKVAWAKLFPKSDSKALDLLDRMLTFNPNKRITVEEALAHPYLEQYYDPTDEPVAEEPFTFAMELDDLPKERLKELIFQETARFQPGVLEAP
# In short: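 Chemicals were first tested in duplicate at 25 uM, with hits re-run as concentration series (max 50 uM). Recombinant enzyme activity, measured 1 h post-dose in a cell-free format, was read by fluorescence/mobility shift relative to DMSO.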
# [9] = target: human Insulin Receptor (InsR), INSR (gene 3643) (UniProt P06213); experiment: NVS_ENZ_hInsR: NovaScreen (NVS) Enzymatic Assay for human Insulin Receptor (InsR) (AID 2283168)
# Chain of human Insulin Receptor (InsR), INSR (gene 3643) (P06213 whole entry, looked up): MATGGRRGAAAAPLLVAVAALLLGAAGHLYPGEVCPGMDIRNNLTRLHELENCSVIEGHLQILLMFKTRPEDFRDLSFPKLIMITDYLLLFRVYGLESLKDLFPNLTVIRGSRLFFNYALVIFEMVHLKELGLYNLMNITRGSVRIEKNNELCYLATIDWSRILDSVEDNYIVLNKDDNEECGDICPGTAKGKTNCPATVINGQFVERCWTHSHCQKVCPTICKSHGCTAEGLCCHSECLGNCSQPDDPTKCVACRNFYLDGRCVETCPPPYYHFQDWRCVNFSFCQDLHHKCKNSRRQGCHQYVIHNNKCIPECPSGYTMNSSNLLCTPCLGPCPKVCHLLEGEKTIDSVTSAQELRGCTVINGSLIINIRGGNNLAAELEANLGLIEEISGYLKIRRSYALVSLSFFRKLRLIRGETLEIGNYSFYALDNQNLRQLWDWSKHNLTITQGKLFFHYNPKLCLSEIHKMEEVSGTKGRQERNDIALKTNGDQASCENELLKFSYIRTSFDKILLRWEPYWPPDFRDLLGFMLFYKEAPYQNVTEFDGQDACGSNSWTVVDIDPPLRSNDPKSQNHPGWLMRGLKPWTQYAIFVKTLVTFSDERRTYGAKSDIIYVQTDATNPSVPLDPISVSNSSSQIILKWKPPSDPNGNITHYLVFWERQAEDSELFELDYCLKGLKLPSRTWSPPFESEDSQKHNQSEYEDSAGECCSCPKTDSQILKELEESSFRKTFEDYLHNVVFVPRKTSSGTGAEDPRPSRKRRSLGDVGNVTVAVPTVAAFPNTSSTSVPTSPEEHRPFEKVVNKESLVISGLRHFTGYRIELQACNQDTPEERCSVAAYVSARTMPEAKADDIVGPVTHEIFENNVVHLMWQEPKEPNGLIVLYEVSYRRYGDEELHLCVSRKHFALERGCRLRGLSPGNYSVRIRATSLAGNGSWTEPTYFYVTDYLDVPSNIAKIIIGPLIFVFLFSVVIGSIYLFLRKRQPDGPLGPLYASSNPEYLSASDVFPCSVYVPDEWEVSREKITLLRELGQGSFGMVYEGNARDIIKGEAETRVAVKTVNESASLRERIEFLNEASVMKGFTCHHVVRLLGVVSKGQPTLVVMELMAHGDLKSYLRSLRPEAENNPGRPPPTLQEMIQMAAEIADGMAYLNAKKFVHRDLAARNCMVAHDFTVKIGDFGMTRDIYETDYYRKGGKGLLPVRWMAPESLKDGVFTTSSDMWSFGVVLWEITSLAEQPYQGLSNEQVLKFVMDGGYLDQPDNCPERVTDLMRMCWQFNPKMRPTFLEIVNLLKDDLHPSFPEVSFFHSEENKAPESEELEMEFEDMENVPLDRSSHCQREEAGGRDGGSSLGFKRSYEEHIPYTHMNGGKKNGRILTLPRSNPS
# Method: NVS_ENZ_hInsR is a biochemical, single-readout assay that uses extracted gene-proteins in a cell-free assay. Measurements were taken 1 hour after chemical dosing in a 384-well plate.NVS_ENZ_hInsR is one of one assay component(s) measured or calculated from the NVS_ENZ_hInsR assay. It is designed to make measurements of enzyme activity, a form of enzyme reporter, as detected with fluorescence intensity signals by Fluorescence and electrophoretic mobility shift technology.Data from the assay component NVS_ENZ_hInsR was analyzed into 1 assay endpoint. This assay endpoint, NVS_ENZ_hInsR, was analyzed in the positive analysis fitting direction relative to DMSO as the negative control and baseline of activity. Using a type of enzyme reporter, loss-of-signal activity can be used to understand changes in the enzymatic activity as they relate to the gene INSR. Furthermore, this assay endpoint can be referred to as a primary readout, because this assay has produced multiple assay endpoints where this one serves a enzymatic activity function. To generalize the intended target to other relatable targets, this assay endpoint is annotated to the kinase intended target family, where the subfamily is receptor tyrosine kinase.
# Binding assays used specific radioligands (tritiated, iodinated) with non-radioactive competitive displacement ligands in agonist or antagonist protocols (as indicated) and various reference compounds and inhibitors to titrate specific binding to receptors and transporters. Most enzyme assays (CYPs, kinases, phosphatases, proteases, HDACs) used recombinant protein and specific substrates (fluorescence mostly, some colorimetric and radioactive) and inhibitors, followed by a biochemical separation of substrate and product. All assays for the biochemical HTS were initially run in duplicate at a single concentration (10 uM for CYP450 assays and 25 uM for all others). […]
# [10] = target: human MET Proto-Oncogene, Receptor Tyrosine Kinase (MET), MET (gene 4233) (UniProt P08581); experiment: NVS_ENZ_hMet: NovaScreen (NVS) Enzymatic Assay for human MET Proto-Oncogene, Receptor Tyrosine Kinase (MET) (AID 2283180)
# In short: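 Hits from a 25 uM duplicate screen were retested in concentration series up to 50 uM. Enzyme activity was measured by fluorescence after electrophoretic separation of product from substrate, 1 h after compound addition, relative to DMSO.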
smiles,measurement,setting,value
O=C(Nc1ccccc1)Nc1cnns1,outcome,[1],inactive
Oc1ccc(Cl)cc1Cc1ccccc1,outcome,[2],inactive
same,outcome,[3],inactive
same,AC50,[4],6.03 µM (active)
same,outcome,[4],inactive
O=C(O)COc1ccc(Cl)cc1Cl,outcome,[5],inactive
CC(C)(C)C(O)C(Oc1ccc(Cl)cc1)n1cncn1 (configuration not stated),outcome,[6],inactive
COC(=O)c1ccccc1S(=O)(=O)NC(=O)Nc1nc(C)nc(OC)n1,outcome,[1],inactive
COC(=O)c1ccccc1S(=O)(=O)NC(=O)N(C)c1nc(C)nc(OC)n1,outcome,[7],inactive
same,outcome,[8],inactive
same,AC50,[3],9.14 µM (active)
CC[C@H](C)[C@H]1O[C@]2(C=C[C@@H]1C)C[C@@H]1C[C@@H](C/C=C(\C)[C@@H](O[C@H]3C[C@H](OC)[C@@H](O[C@H]4C[C@H](OC)[C@@H](O)[C@H](C)O4)[C@H](C)O3)[C@@H](C)/C=C/C=C3\CO[C@@H]4[C@H](O)C(C)=C[C@@H](C(=O)O1)[C@]34O)O2 (tested in a mixture with another compound),AC50,[6],13.8 µM (active)
same,AC50,[1],25 µM (active)
O=S(=O)(O)C(F)(F)C(F)(F)C(F)(F)C(F)(F)C(F)(F)C(F)(F)C(F)(F)C(F)(F)F,AC50,[2],39.3 µM (active)
same,AC50,[5],27.2 µM (active) and 25.9 µM (active)
same,AC50,[9],11.7 µM (active)
same,AC50,[7],34.9 µM (active) and 41 µM (active)
same,AC50,[8],32.7 µM (active)
same,outcome,[3],inactive
same,AC50,[10],36.1 µM (active) and 40.4 µM (active)
same,AC50,[1],7.53 µM (active) and 43 µM (active)
COC(=O)c1ccccc1CS(=O)(=O)NC(=O)Nc1nc(OC)cc(OC)n1,outcome,[9],inactive
same,outcome,[6],inactive
N#Cc1c(Cl)c(Cl)c(Cl)c(C#N)c1Cl,AC50,[2],25 µM (active)
same,outcome,[8],inactive
Oc1cc(Cl)ccc1Oc1ccc(Cl)cc1Cl,outcome,[6],inactive
same,outcome,[7],inactive
same,outcome,[8],inactive
CC(C)(C)C(O)/C(=C\c1ccc(Cl)cc1Cl)n1cncn1 (configuration not stated),outcome,[7],inactive
CCCN(CCOc1c(Cl)cc(Cl)cc1Cl)C(=O)n1ccnc1,AC50,[4],13 µM (active)
Cc1cc(C)nc(NC(=O)NS(=O)(=O)c2ccccc2C(=O)OC2COC2)n1,AC50,[3],18.6 µM (active)
O=C(O)C(F)(F)C(F)(F)C(F)(F)C(F)(F)C(F)(F)C(F)(F)C(F)(F)F,outcome,[5],inactive
same,outcome,[9],inactive
same,outcome,[3],inactive
same,outcome,[10],inactive
same,outcome,[1],inactive
O=[N+]([O-])/N=C1\NCCN1Cc1ccc(Cl)nc1,outcome,[8],inactive
